Experiment [1] deals with Calcium/calmodulin-dependent protein kinase type 1 (Homo sapiens) (UniProt Q14012). The note with it: at 1 µM.
The target is the same in experiment [2]. The note with it: at 10 µM.
The target in experiment [3] is Calcium/calmodulin-dependent protein kinase type II subunit beta (Homo sapiens) (UniProt Q13554). The note with it: at 1 µM.
The target is the same in experiment [4]. The note with it: at 10 µM.
Experiment [5] has as its target Calcium/calmodulin-dependent protein kinase type II subunit gamma (Homo sapiens) (UniProt Q13555). The note with it: at 1 µM.
The target is the same in experiment [6]. The note with it: at 10 µM.
The target of experiment [7] is Calcium/calmodulin-dependent protein kinase type II subunit delta (Homo sapiens) (UniProt Q13557). The note with it: at 1 µM.
Chain of Calcium/calmodulin-dependent protein kinase type II subunit delta (Homo sapiens) (Q13557 whole entry): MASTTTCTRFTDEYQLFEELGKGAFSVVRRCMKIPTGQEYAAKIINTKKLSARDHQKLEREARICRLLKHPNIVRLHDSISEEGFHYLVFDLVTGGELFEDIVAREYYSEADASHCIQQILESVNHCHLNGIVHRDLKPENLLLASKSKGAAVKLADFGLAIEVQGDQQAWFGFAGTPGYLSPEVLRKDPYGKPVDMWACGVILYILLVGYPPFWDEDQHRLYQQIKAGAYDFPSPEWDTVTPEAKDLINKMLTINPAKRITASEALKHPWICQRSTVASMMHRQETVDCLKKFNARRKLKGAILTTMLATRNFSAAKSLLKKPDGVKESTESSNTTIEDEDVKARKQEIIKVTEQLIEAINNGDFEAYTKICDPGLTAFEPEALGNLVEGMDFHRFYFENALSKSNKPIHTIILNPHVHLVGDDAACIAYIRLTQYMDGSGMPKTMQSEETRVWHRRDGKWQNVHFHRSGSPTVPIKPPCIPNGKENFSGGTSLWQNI
The target is the same in experiment [8]. The note with it: at 10 µM.
The target of experiment [9] is T1, Calcium/calmodulin-dependent protein kinase type IV (Homo sapiens) (UniProt Q16566).
T1 sequence (whole entry): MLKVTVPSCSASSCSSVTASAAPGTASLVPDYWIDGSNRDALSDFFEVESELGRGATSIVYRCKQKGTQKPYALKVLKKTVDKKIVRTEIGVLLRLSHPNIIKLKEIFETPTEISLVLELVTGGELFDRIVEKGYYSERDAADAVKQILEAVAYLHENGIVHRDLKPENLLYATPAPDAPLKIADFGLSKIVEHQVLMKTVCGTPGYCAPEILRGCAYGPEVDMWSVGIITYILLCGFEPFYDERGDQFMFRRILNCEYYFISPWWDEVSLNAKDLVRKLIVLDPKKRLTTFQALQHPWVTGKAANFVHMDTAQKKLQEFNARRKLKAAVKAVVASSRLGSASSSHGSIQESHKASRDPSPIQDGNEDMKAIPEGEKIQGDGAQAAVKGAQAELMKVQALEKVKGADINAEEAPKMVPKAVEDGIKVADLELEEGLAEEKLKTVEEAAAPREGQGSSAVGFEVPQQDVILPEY
The note with it: at 1 µM.

Experiment [10] concerns the target Death-associated protein kinase 1 (Homo sapiens) (UniProt P53355). The note with it: at 10 µM.
In experiment [11] the target is Death-associated protein kinase 2 (Homo sapiens) (UniProt Q9UIK4). The note with it: at 1 µM.
Chain of Death-associated protein kinase 2 (Homo sapiens) (Q9UIK4 whole entry, looked up): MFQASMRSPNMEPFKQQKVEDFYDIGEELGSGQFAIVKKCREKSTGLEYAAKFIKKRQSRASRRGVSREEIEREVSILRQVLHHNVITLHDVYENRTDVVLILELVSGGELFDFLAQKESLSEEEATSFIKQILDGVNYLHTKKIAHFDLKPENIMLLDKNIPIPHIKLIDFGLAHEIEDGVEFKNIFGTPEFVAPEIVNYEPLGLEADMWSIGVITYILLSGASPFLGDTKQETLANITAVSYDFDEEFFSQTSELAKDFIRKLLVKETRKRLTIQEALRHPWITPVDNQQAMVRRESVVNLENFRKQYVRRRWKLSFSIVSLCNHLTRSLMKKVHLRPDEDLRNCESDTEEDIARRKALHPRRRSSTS
Experiment [12] has the same target. The note with it: at 10 µM.
Experiment [13] deals with T2, Serine/threonine-protein kinase DCLK2 (Homo sapiens) (UniProt Q8N568).
T2 sequence (whole entry): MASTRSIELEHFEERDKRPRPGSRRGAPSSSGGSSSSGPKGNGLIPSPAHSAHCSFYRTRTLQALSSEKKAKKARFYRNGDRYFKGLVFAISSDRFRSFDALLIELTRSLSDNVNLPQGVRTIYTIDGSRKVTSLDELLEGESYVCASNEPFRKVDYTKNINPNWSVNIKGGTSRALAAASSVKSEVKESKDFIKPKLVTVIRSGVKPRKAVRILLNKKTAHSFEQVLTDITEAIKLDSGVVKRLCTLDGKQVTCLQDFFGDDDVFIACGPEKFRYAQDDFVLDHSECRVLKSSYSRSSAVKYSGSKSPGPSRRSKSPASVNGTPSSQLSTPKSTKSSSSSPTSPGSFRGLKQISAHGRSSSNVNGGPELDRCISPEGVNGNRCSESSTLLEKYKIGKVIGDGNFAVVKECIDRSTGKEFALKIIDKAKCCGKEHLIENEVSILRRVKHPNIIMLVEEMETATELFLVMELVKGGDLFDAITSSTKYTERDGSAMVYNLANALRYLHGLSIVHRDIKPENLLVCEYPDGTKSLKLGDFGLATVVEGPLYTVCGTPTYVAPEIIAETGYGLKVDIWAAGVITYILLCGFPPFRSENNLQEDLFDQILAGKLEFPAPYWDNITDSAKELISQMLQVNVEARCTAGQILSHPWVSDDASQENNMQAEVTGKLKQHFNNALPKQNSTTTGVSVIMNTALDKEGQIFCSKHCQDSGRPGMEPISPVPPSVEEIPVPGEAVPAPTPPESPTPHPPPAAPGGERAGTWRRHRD
The note with it: at 1 µM.

Experiment [14] concerns the target T2, Serine/threonine-protein kinase DCLK2 (Homo sapiens). The note with it: at 10 µM.
Experiment [15] concerns the target T3, Discoidin domain-containing receptor 2 (Homo sapiens) (UniProt Q16832).
T3 sequence (whole entry): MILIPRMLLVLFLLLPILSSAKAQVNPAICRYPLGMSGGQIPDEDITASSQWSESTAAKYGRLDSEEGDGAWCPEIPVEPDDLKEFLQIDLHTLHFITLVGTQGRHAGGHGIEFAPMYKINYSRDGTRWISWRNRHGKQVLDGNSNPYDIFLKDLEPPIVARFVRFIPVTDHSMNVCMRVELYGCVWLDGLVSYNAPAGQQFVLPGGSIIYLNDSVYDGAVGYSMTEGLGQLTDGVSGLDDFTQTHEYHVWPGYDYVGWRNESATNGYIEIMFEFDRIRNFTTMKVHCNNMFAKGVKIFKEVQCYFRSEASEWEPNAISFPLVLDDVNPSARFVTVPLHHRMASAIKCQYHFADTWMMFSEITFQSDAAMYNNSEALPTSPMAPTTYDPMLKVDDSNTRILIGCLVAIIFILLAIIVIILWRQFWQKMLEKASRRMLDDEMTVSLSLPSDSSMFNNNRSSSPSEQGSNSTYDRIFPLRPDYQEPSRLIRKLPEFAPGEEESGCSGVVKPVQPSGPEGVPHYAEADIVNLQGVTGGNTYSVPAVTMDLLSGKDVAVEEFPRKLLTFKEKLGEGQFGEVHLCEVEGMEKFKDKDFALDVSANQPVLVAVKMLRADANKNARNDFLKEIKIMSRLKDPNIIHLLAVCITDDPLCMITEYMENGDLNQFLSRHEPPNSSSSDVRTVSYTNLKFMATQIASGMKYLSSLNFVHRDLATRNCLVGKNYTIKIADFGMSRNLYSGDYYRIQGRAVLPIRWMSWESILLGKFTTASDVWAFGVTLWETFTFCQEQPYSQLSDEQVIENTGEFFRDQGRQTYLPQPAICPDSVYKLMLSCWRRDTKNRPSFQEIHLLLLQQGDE
The note with it: at 1 µM.

In experiment [16] the target is T3, Discoidin domain-containing receptor 2 (Homo sapiens). The note with it: at 10 µM.
Experiment [17] concerns the target T4, Myotonin-protein kinase (Homo sapiens) (UniProt Q09013).
T4 sequence (whole entry): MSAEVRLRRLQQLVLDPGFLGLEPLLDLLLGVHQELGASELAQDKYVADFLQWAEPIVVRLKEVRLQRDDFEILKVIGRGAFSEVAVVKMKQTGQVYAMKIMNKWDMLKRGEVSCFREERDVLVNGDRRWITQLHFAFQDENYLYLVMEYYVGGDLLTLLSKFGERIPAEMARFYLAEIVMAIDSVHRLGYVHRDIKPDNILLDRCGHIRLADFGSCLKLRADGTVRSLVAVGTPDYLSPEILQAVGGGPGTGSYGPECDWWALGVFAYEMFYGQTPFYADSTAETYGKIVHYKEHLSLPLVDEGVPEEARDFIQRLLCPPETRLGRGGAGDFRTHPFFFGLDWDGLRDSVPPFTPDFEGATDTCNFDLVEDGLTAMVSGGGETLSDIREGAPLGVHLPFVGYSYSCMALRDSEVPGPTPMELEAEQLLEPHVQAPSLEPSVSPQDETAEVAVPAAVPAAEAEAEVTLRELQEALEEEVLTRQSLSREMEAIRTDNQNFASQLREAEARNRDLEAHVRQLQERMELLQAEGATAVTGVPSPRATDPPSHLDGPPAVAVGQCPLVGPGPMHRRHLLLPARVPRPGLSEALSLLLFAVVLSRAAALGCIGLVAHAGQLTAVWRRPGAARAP
The note with it: at 1 µM.

Experiment [18] deals with T4, Myotonin-protein kinase (Homo sapiens). The note with it: at 10 µM.
For experiment [19], the target named is T1, Calcium/calmodulin-dependent protein kinase type IV (Homo sapiens). The note with it: at 10 µM.
Experiment [20] has as its target T5, Serine/threonine-protein kinase 17A (Homo sapiens) (UniProt Q9UEE5).
T5 sequence (whole entry): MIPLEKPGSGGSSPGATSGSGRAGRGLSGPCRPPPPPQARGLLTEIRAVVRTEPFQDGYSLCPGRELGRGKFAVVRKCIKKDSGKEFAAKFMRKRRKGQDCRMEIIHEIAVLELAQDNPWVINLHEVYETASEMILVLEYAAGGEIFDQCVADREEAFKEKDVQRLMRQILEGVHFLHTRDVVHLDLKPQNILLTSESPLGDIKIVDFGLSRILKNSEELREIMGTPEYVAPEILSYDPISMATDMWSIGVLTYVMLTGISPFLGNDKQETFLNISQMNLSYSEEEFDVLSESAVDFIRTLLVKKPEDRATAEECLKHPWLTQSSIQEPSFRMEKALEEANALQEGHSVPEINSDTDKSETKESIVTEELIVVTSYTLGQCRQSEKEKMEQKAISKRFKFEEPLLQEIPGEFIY
The note with it: at 1 µM.

Structures are written as SMILES.

These results are taken from ChEMBL document CHEMBL2218924, “A broad activity screen in support of a chemogenomic map for kinase signalling research and drug discovery” (Biochem J, 2013).

Chain of Calcium/calmodulin-dependent protein kinase type II subunit gamma (Homo sapiens) (Q13555 whole entry): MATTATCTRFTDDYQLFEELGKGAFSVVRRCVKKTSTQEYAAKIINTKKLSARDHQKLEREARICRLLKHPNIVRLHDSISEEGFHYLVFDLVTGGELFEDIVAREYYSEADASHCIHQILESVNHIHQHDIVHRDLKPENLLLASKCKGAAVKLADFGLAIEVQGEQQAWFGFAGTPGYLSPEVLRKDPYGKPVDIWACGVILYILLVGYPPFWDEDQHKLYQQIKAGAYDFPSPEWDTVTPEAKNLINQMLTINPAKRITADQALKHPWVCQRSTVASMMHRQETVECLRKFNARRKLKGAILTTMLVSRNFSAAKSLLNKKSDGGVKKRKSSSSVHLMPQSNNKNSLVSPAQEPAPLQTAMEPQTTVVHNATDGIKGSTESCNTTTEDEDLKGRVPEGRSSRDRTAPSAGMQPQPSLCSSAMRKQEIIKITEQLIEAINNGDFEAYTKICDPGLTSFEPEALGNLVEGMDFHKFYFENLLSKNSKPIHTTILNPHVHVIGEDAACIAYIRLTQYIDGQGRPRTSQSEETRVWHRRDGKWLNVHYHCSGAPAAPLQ
Chain of Calcium/calmodulin-dependent protein kinase type II subunit beta (Homo sapiens) (Q13554 whole entry): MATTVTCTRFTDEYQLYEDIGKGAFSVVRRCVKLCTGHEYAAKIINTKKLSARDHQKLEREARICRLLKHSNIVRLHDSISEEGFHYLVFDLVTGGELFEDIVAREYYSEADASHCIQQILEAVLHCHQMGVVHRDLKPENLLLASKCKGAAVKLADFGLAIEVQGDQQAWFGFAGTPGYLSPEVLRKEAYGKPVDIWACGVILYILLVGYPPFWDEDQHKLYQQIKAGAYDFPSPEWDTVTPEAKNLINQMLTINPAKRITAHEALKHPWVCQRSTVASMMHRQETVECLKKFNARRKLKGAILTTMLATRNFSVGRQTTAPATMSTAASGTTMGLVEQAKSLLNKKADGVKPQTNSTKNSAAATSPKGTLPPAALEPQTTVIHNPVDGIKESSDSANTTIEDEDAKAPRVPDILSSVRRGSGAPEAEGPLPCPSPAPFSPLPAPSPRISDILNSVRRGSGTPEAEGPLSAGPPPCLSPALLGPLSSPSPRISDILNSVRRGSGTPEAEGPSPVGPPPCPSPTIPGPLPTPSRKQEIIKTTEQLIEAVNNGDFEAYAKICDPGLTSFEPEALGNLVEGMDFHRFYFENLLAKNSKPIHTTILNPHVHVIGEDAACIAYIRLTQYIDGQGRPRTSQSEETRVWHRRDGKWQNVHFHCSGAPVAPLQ
Chain of Calcium/calmodulin-dependent protein kinase type 1 (Homo sapiens) (Q14012 whole entry, looked up): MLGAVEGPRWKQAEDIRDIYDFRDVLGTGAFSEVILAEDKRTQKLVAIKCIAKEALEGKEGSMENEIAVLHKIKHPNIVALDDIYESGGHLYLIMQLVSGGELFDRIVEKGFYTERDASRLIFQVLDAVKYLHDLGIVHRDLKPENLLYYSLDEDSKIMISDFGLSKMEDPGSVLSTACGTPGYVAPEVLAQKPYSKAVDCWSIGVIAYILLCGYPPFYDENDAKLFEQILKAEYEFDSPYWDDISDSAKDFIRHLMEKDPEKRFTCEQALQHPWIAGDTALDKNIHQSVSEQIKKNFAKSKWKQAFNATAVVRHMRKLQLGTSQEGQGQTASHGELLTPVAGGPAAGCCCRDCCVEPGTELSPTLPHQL
Chain of Death-associated protein kinase 1 (Homo sapiens) (P53355 whole entry, looked up): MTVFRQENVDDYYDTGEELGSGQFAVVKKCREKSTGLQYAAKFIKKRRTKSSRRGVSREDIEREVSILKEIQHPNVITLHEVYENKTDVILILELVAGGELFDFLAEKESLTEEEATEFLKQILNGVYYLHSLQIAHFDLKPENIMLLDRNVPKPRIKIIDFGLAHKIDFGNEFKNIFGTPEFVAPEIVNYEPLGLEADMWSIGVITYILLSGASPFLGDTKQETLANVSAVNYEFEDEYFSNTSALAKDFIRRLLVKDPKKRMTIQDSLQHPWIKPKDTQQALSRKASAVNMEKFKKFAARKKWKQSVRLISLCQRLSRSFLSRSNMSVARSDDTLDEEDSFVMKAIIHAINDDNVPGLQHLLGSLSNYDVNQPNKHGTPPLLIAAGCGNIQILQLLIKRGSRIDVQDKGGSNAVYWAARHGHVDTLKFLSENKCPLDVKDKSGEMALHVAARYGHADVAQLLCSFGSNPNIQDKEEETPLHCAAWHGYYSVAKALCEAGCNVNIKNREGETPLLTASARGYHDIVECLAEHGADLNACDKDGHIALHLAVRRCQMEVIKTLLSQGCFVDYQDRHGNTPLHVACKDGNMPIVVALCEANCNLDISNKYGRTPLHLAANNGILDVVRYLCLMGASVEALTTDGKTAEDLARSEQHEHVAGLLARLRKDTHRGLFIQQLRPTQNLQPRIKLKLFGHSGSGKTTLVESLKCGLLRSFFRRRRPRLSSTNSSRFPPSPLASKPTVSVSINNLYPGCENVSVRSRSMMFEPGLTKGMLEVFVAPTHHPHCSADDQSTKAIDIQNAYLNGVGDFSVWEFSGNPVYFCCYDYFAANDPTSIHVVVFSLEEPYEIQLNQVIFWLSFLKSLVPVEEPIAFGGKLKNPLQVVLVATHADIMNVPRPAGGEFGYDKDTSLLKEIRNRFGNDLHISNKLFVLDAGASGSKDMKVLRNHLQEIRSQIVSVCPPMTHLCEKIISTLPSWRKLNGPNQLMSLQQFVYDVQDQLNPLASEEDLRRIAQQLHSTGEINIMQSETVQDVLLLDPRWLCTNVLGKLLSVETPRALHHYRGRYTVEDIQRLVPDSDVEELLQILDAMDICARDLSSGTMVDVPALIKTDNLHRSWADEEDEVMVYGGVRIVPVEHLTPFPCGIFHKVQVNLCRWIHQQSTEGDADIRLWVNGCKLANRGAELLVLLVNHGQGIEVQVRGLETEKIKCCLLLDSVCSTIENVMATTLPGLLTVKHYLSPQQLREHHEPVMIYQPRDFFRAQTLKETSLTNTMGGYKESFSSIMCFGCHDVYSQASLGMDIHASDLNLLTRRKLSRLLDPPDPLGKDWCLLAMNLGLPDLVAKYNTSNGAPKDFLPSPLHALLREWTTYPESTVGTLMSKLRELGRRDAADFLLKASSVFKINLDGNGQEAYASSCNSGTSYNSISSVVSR

The term residual activity denotes the signal under treatment as a percentage of the control signal. As to `O=C(CCCc1ccc(-c2ccccc2F)cc1)Nc1ccc(O)cc1`, the residual activity is 92% in experiment [1]; 73% in experiment [2]; 100% in experiment [3]; 89% in experiment [4]; 106% in [5]; 75% in experiment [6]. The residual activity in [7] is 109%; in experiment [8], 78%; in experiment [9], 104%; in [10], 105%; in experiment [11], 102%; in experiment [12], 99%. For the same compound, the residual activity in experiment [13] was 133%; in experiment [14], 192%; in experiment [15] it was 99%; in experiment [16], 111%; in [17], 108%; in experiment [18] it was 97%.

Turning to `O=C(O)/C=C/c1cc(Br)c(Br)c(Br)c1Br`, the residual activity came to 102% in experiment [1]; 74% in experiment [2]; 78% in experiment [3]; 39% in [4]; 98% in [5]; 31% in experiment [6]. Further, the residual activity is 83% in [7]; 26% in [8]; 94% in [9]; 80% in experiment [19]; 62% in [10]; 91% in [11]. Further, the residual activity in experiment [12] was 39%; in experiment [13] it was 98%; in [14] it was 68%; in [15], 93%; in experiment [16] it was 95%; in experiment [17] it was 93%. Further, the residual activity in [18] was 76%; in experiment [20], 79%.

For `Nc1n[nH]c2nc3ccccc3nc12`, the residual activity in [1] was found to be 87%; in [2], 68%; in experiment [3], 75%; in [4], 16%; in experiment [5], 86%; in experiment [6] it was 28%. For the same compound, the residual activity was 86% in experiment [7]; 36% in experiment [8]; 121% in [9]; 87% in experiment [19]; 96% in experiment [10]; 98% in [13]. For the same compound, the residual activity is 84% in [14], 98% in experiment [17], 76% in [18] and 86% in experiment [20].

Regarding `COc1ccc(-c2cnc3c(-c4ccsc4)cnn3c2)cc1`, the residual activity is 88% in experiment [1]; 80% in experiment [2]; 93% in [3]; 89% in experiment [4]; 71% in experiment [5]; 79% in experiment [6]. Also, the residual activity in experiment [7] turned out to be 80%; in [8], 87%; in experiment [13], 84%; in experiment [14] it was 100%; in experiment [17], 145%; in [18], 129%. Besides, the residual activity in experiment [20] is 95%.

In the case of `CCN(CC)CCNC(=O)c1c(C)[nH]c(/C=C2\C(=O)Nc3ccc(Cl)cc32)c1C`, the residual activity in experiment [1] was 51%; in [2] it was -2%; in experiment [3], 8%; in experiment [4], 1%; in experiment [5], 3%; in experiment [6] it was 0%. For the same compound, the residual activity in experiment [7] was found to be 3%; in experiment [8] it was 1%; in experiment [10] it was 31%; in experiment [11], 63%; in experiment [12] it was 16%; in [13], 68%. For the same compound, the residual activity in experiment [14] turned out to be 24%; in [16], 44%; in experiment [17], 52%; in experiment [18] it was 68%; in experiment [20] it was 3%.

With `CCCCc1c(-c2ccc(OC)cc2)[nH]c2nccnc12`, the residual activity in [1] was 109%; in [2] it was 86%; in experiment [3] it was 82%; in experiment [4], 84%; in experiment [5] it was 64%; in experiment [6] it was 26%. The residual activity in experiment [7] is 73%; in experiment [8] it was 42%; in experiment [9] it was 112%; in experiment [11], 101%; in experiment [12] it was 100%; in experiment [13] it was 72%. The residual activity worked out at 106% in [14], 71% in experiment [15], 59% in experiment [16] and 79% in experiment [20].
